The results in this text go back to PubChem BioAssay AID1347076 (National Center for Advancing Translational Sciences (NCATS), 2019).

The structures appear in SMILES notation. The whole screen tested about 400,000 compounds, of which about 13,000 (3.2%) were called active. Not shown: some 18% with an inconclusive outcome. The call rests on the fitted dose curve; in most records, active means well fitted cell-killing curve with a large enough effect; inconclusive means small, poorly fitted or top-dose-only effect, or effect the other way; inactive means flat fitted curve, though single readings scatter. The sample as a whole holds a higher share of actives than the screen did.
On the % scale 0 is the no-effect control and ±100 the full control effect; potency means the concentration at half of the fitted maximal effect.

This assay can be described thus: qHTS assay for MDR1-selective chemotherapeutics: Primary screen using the drug-selected MDR subline cells KB-V1. Further: nearly all actives have a fitted effect of over 60% in size. Conditions: KB-V1 MDR cells viability, CellTiter-Glo, 72 h; series mostly up to 46.1 µM; activity change, negative = cytotoxicity: at the top concentration. The method in brief:
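Drug-selected KB-V1 cells, grown in DMEM lacking phenol red with 10% FBS, receive compound titrations; after three days at 37 degrees C, surviving cell ATP is quantified by CellTiter-Glo luminescence and responses normalized and curve-fitted.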
A general note: qHTS replaces the single test concentration by a dilution series.
In the case of `COc1cc(C(=O)NNC(=O)c2ccc(S(=O)(=O)N3CCCCC3)cc2)cc(OC)c1OC`, the “activity change, negative = cytotoxicity” value was 14.7% (inactive).

In the case of `COC(=O)Cc1[nH]n(-c2nc3ccccc3s2)c(=O)c1C(C)=Nc1ccc(OC)cc1`, the Potency was 9.2 µM (active).

Consider `COc1cc(OC)cc(C(=O)Nc2cc3nn(-c4ccccc4)nc3cc2Cl)c1`, for which the “activity change, negative = cytotoxicity” value is -16.8% (inactive).

Turning to `COc1ccc(Cl)cc1NC(=O)CN(C)C(=O)c1cn(-c2ccccc2)nc1-c1cccs1`, the “activity change, negative = cytotoxicity” value was -11% (inactive).

As to `COc1cccc(/C=C/C(=O)Nc2ccc3c(c2)OCCO3)c1`, the “activity change, negative = cytotoxicity” value was -8.07% (inactive).

Consider `CCc1ccc(-c2cc(C(=O)NCc3ccco3)c3ccccc3n2)s1`, for which the “activity change, negative = cytotoxicity” value was 1.92% (inactive).

As for `Nc1cc(=O)n(Cc2ccccc2)c(=O)n1Cc1ccccc1`, the Potency is 18.4 µM (active).

For the compound `c1cc(-c2nn[nH]n2)ccc1CN1CCCCC1`, the “activity change, negative = cytotoxicity” value was -12.7% (inactive).

Turning to `CCNC(=O)CC1C(=O)N(c2ccc(F)cc2)C(=O)N1Cc1cccs1` (configuration not stated), the “activity change, negative = cytotoxicity” value is 0% (inactive).

As to `Cn1cccc1/C=N/NC(=O)c1ccc(OC(F)(F)C(F)F)cc1`, the “activity change, negative = cytotoxicity” value was 13.2% (inactive).

Regarding `Cc1cc(O)ccc1-c1cnc2ccccc2n1`, the Potency is 14.6 µM (active).

With `O=C(Nc1ccc(Br)cn1)c1ccc([N+](=O)[O-])o1`, the “activity change, negative = cytotoxicity” value was -28.8% (inactive).

Consider `Cn1c(SCC(=O)OC2CCCCC2)nnc1-c1ccc(S(=O)(=O)N2CCCC2)cc1`, for which the “activity change, negative = cytotoxicity” value was -8.43% (inactive).

On to `Cc1cc(C)cc(Nc2ncnc3onc(-c4ccc(F)cc4)c23)c1`, for which the “activity change, negative = cytotoxicity” value is -3.6% (inactive).

Consider `O=C(Oc1ccc(-c2nc(-c3ccccn3)no2)cc1)c1ccccc1`, for which the Potency was 7.31 µM (active).

As to `COc1ccc(CC(=O)Nc2c3c(nn2-c2cccc(Cl)c2)CS(=O)C3)cc1` (configuration not stated), the “activity change, negative = cytotoxicity” value is -4.66% (inactive).

`O=CNc1cc(-c2ccc(C(=O)N3CCOCC3)cc2)cn2c(-c3ccc(F)cc3)cnc12`: the “activity change, negative = cytotoxicity” value was -18% (inactive).

With `CCOP(=O)(OCC)C(Nc1cccc(C)c1)c1ccc(F)cc1` (configuration not stated), the Potency was 16.4 µM (active).

Turning to `CN(Cc1ccc(C(F)(F)F)cc1)C(=O)[C@H]1O[C@@H](n2cnc3c(N)ncnc32)[C@H](O)[C@@H]1O`, the “activity change, negative = cytotoxicity” value is -2.71% (inactive).

Take `N=c1c2c3c(sc2ncn1N)CCCCC3`: the “activity change, negative = cytotoxicity” value was 9.63% (inactive).

As to `CCn1c(CNc2ccc(OC)cc2)nnc1SCC(=O)c1ccc(OC)cc1`, the “activity change, negative = cytotoxicity” value is -1.67% (inactive).

With `C=CCNc1scc(-c2ccccc2)[n+]1CC=C`, the “activity change, negative = cytotoxicity” value was 8.94% (inactive).

Take `Cc1ccc(C)c(N2CCN(C(=O)CN3C(=O)COc4ccc(S(=O)(=O)N5CCCCCC5)cc43)CC2)c1`: the “activity change, negative = cytotoxicity” value is -1.22% (inactive).

On to `O=C(NCc1ccco1)c1ccc(Cn2c(=O)c3sccc3n(Cc3ccc(F)cc3)c2=O)cc1`, for which the “activity change, negative = cytotoxicity” value is -10.9% (inactive).

With `OC(c1ccccc1)c1nc(/C=C/c2ccc(C(F)(F)F)cc2)cs1` (configuration not stated), the “activity change, negative = cytotoxicity” value is 20.1% (inactive).

Regarding `COc1cc2nc(Cl)nc(NCCO)c2cc1OC`, the “activity change, negative = cytotoxicity” value was -1.83% (inactive).

As for `Brc1ccccc1/C=N/Nc1nc2ccccc2o1`, the “activity change, negative = cytotoxicity” value is 16.2% (inactive).

Regarding `CN(C(=O)CC(NC(=O)c1ccccc1)(c1ccccc1)c1ccccc1)c1ccccc1`, the Potency was 10.3 µM (active).

Take `COc1ccc(CCNc2nc(C)cc(C)n2)cc1OC`: the “activity change, negative = cytotoxicity” value is 6.88% (inactive).

Take `O=C(CSc1nnc(-c2cccs2)n1Cc1ccccc1)N1CCc2ccccc2C1`: the “activity change, negative = cytotoxicity” value is 0% (inactive).

As for `Cc1cc(C(=O)Nc2nnc(C3CC3)s2)c(C)s1`, the “activity change, negative = cytotoxicity” value was -22.1% (inactive).

As for `COc1cc(C)cc(CN2CCC(Cc3ccccc3)CC2)c1O`, the “activity change, negative = cytotoxicity” value was -10.3% (inactive).

For the compound `Cc1cc(C)c2cc(C#N)c(N3CCNCC3)nc2c1`, the “activity change, negative = cytotoxicity” value was 0.402% (inactive).

With `CCc1noc(C)c1C(=O)OCC(=O)c1ccc(NC(=O)CC(C)C)cc1`, the “activity change, negative = cytotoxicity” value is -24.6% (inactive).

In the case of `CCOC(=O)C1C(=O)C=C(c2ccc(OC)cc2)CC1c1ccco1` (configuration not stated), the Potency was 11.6 µM (active).

On to `CCN(CC)c1cc(NC2CCCCC2)c2c3c(onc13)-c1ccccc1C2=O`, for which the “activity change, negative = cytotoxicity” value was 25.8% (inactive).

As for `COc1ccc(S(=O)(=O)Nc2ccc3oc(C)c(C(C)=O)c3c2)cc1`, the Potency was 2.59 µM (active).

Consider `COc1ccc(/C=C/c2ccnc3ccccc23)cc1OC`, for which the “activity change, negative = cytotoxicity” value is -2.31% (inactive).

Turning to `CCCn1c(=N)n(CC(=O)c2ccc(Cl)c(Cl)c2)c2ccccc21`, the “activity change, negative = cytotoxicity” value is 0.789% (inactive).

As for `CN(Cc1cnccn1)C(=O)c1cc(COc2cccc(C(F)(F)F)c2)on1`, the “activity change, negative = cytotoxicity” value was -13.2% (inactive).

On to `CC1(C(=O)NS(=O)(=O)c2cccc(OC(F)F)c2)CCN1C(=O)COc1ccc(Cl)cc1` (configuration not stated), for which the “activity change, negative = cytotoxicity” value is 3.1% (inactive).

Turning to `CC1(C(=O)NS(=O)(=O)c2cccc(F)c2)CCN1C(=O)Cc1cc(F)ccc1F` (configuration not stated), the “activity change, negative = cytotoxicity” value is -1.01% (inactive).

Regarding `Nc1nc2c(ncn2[C@@H]2O[C@H](CNS(=O)(=O)N3CCc4ccccc4C3)[C@@H](O)[C@H]2O)c(=O)[nH]1`, the “activity change, negative = cytotoxicity” value was 1.53% (inactive).

Turning to `COc1ccc(S(=O)(=O)N2CCC(C(=O)N3CCCC3)CC2)cc1C`, the “activity change, negative = cytotoxicity” value is -33% (inactive).

Turning to `CCOC(=O)c1c(NC(=O)CSc2nnc(Cc3csc(N)n3)n2C)sc(C)c1C`, the “activity change, negative = cytotoxicity” value is 4.84% (inactive).

In the case of `COc1ccc(C2CC(=O)N(Cc3ccccc3C)c3c2c(C)nn3-c2nc(C)cc(C)n2)c(OC)c1` (configuration not stated), the “activity change, negative = cytotoxicity” value was -1.08% (inactive).

Take `O=[N+]([O-])c1ccc(NS(=O)(=O)c2ccccc2)c(Cl)c1`: the Potency is 23.1 µM (active).
